Experimental data: PMC8159961, “Exploring protein hotspots by optimized fragment pharmacophores” (Nature Communications, 2021)
Values without a mark were called inactive. How the calls were made is not given here.

Columns and labels:
Assay in all cases: primary screen, binary call; higher = more effect of the substance
Factor Xa = Factor Xa (bovine, UniProt P00743); parameters: screenings were carried out in duplicate in one independent experiment; conditions: 200 µM
Procedure: Protease inhibitory assays were performed in transparent microtiter plates in a final volume of 200 µL with the use of chromogenic substrates. The reaction rates in the absence and in the presence of the inhibitor were measured; screenings were carried out in duplicate in one independent experiment and Ki values were determined in triplicate in two independent experiments.

5-HT6 receptor = 5-HT6 receptor (human, UniProt P50406); parameters: hit call from the mean of at least two separate experiments; conditions: 10 µM
5-HT6 receptor, sequence (P50406 whole entry, looked up): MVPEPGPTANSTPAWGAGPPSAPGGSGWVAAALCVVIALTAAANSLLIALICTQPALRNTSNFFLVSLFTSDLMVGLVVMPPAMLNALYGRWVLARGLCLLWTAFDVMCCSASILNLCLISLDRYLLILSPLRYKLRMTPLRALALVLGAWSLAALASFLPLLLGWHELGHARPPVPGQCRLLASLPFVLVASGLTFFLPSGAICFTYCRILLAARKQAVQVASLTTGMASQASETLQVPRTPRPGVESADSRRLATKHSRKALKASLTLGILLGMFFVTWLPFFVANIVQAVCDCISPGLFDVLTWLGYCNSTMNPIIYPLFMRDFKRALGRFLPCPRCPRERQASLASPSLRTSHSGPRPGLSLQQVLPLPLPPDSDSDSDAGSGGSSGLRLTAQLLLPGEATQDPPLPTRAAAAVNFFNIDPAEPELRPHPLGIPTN

5-HT7b receptor = 5-HT7b receptor (human, UniProt P34969); parameters: hit call from the mean of at least two separate experiments; conditions: 10 µM
5-HT7b receptor, sequence (P34969 whole entry, looked up): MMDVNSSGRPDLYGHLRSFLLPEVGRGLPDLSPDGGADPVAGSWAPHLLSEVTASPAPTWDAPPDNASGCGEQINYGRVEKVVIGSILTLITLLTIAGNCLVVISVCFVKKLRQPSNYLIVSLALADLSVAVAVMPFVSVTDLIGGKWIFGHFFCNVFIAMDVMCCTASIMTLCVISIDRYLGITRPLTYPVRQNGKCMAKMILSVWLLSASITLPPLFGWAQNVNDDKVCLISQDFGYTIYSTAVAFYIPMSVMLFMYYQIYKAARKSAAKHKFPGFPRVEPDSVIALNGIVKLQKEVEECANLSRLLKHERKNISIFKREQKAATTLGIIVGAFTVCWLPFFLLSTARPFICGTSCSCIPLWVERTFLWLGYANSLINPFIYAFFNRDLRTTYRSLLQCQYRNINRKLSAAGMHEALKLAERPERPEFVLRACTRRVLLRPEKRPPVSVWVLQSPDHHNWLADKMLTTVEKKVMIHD

Factor Xa, sequence (P00743 41-180 limits assumed): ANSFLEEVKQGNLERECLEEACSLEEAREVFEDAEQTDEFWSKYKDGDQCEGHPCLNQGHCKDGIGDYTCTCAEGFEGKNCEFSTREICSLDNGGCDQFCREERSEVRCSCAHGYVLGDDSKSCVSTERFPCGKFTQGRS
Factor Xa, sequence (P00743 234-492 limits assumed): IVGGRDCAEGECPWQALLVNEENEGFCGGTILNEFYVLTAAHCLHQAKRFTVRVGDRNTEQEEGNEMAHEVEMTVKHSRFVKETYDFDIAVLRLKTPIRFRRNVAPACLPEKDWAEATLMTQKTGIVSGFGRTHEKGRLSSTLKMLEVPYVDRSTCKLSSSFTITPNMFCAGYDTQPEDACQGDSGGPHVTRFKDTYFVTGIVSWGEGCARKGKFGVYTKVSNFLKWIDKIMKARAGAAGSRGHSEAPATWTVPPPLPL

O=C(c1ccccc1F)N1CCNCC1 was tested. Which “Factor Xa” value (Factor Xa) did it give?
Its value is 1 (active).

And the 5-HT6 (5-HT6 receptor)?
The 5-HT6 was 0.

And the 5-HT7 (5-HT7b receptor)?
Its 5-HT7 is 0.

With O=c1[nH]ncc2c1oc1ccccc12 as the compound, how does the “Factor Xa” value (Factor Xa) read?
Its value is 0.

And the 5-HT6 (5-HT6 receptor)?
The 5-HT6 was 0.

What about the 5-HT7 (5-HT7b receptor) of the same compound?
Its 5-HT7 is 0.

With CC(=O)c1ccc2c(c1)CNCC2 as the compound, how does the “Factor Xa” value (Factor Xa) read?
The value was 0.

And the 5-HT6 (5-HT6 receptor)?
The 5-HT6 was 0.

And the 5-HT7 (5-HT7b receptor)?
Its 5-HT7 is 0.

Which “Factor Xa” value (Factor Xa) does the source give for O=C1CNCCN1c1ccccc1 here?
Its value is 0.

And the 5-HT6 (5-HT6 receptor)?
The 5-HT6 was 0.

And the 5-HT7 (5-HT7b receptor)?
The 5-HT7 was 0.

With CC(CN)N1CCc2sccc2C1 (stereo not drawn) as the compound, how does the “Factor Xa” value (Factor Xa) read?
The value was 0.

What about the 5-HT6 (5-HT6 receptor) of the same compound?
The 5-HT6 was 0.

And the 5-HT7 (5-HT7b receptor)?
The 5-HT7 was 0.

With O=C1CSC(Nc2ccc(F)cc2)=N1 as the compound, how does the “Factor Xa” value (Factor Xa) read?
The value was 0.

And the 5-HT6 (5-HT6 receptor)?
Its 5-HT6 is 0.

What about the 5-HT7 (5-HT7b receptor) of the same compound?
The 5-HT7 was 0.

Which results are given for Cc1cc(-c2ccccc2)n[nH]1?
Factor Xa (Factor Xa): 0; 5-HT6 (5-HT6 receptor): 0; 5-HT7 (5-HT7b receptor): 0

Which results are given for CC(=O)c1sc(-c2ccc(O)cc2)nc1C?
Factor Xa (Factor Xa): 1 (active); 5-HT6 (5-HT6 receptor): 1 (active); 5-HT7 (5-HT7b receptor): 0

How did the “Factor Xa” value (Factor Xa) turn out when c1ccc(Nc2nncs2)cc1 was run?
The value was 1 (active).

And the 5-HT6 (5-HT6 receptor)?
The 5-HT6 was 0.

What about the 5-HT7 (5-HT7b receptor) of the same compound?
Its 5-HT7 is 0.

With O=C(CN1CCCC1)c1ccccc1Cl as the compound, how does the “Factor Xa” value (Factor Xa) read?
Its value is 0.

And the 5-HT6 (5-HT6 receptor)?
The 5-HT6 was 0.

What about the 5-HT7 (5-HT7b receptor) of the same compound?
The 5-HT7 was 0.

Which results are given for O=C1NC(=O)C2(CCc3ccccc32)N1 (stereo not drawn)?
Factor Xa (Factor Xa): 0; 5-HT6 (5-HT6 receptor): 0; 5-HT7 (5-HT7b receptor): 0

With CC1(C)OC(=O)c2cc(Br)c(O)cc2O1 as the compound, how does the “Factor Xa” value (Factor Xa) read?
The value was 0.

And the 5-HT6 (5-HT6 receptor)?
The 5-HT6 was 1 (active).

And the 5-HT7 (5-HT7b receptor)?
The 5-HT7 was 0.

COC(=O)c1c(C)nc(C2CC2)[nH]c1=O was tested. Which “Factor Xa” value (Factor Xa) did it give?
The value was 0.

What about the 5-HT6 (5-HT6 receptor) of the same compound?
Its 5-HT6 is 0.

What about the 5-HT7 (5-HT7b receptor) of the same compound?
The 5-HT7 was 0.

With O=c1[nH]c2c(s1)CCC2 as the compound, how does the “Factor Xa” value (Factor Xa) read?
The value was 0.

What about the 5-HT6 (5-HT6 receptor) of the same compound?
The 5-HT6 was 0.

And the 5-HT7 (5-HT7b receptor)?
The 5-HT7 was 0.

CCc1nccn1CC(=O)O was tested. Which “Factor Xa” value (Factor Xa) did it give?
The value was 0.

What about the 5-HT6 (5-HT6 receptor) of the same compound?
Its 5-HT6 is 0.

And the 5-HT7 (5-HT7b receptor)?
Its 5-HT7 is 0.

Which “Factor Xa” value (Factor Xa) does the source give for FC1(F)CNCC(F)(F)O1 here?
The value was 0.

And the 5-HT6 (5-HT6 receptor)?
The 5-HT6 was 0.

What about the 5-HT7 (5-HT7b receptor) of the same compound?
The 5-HT7 was 0.

For Cn1c(CO)nc2ccccc21, which “Factor Xa” value (Factor Xa) is on record?
The value was 0.

What about the 5-HT6 (5-HT6 receptor) of the same compound?
The 5-HT6 was 0.

And the 5-HT7 (5-HT7b receptor)?
Its 5-HT7 is 0.

For Oc1cnc(-c2ccccc2)nc1, which “Factor Xa” value (Factor Xa) is on record?
The value was 0.

And the 5-HT6 (5-HT6 receptor)?
Its 5-HT6 is 0.

And the 5-HT7 (5-HT7b receptor)?
The 5-HT7 was 0.

With CCc1ccc(NC2=NCCCS2)cc1 as the compound, how does the “Factor Xa” value (Factor Xa) read?
Its value is 0.

What about the 5-HT6 (5-HT6 receptor) of the same compound?
The 5-HT6 was 0.

What about the 5-HT7 (5-HT7b receptor) of the same compound?
The 5-HT7 was 0.

For CC1CCc2sc(C(=O)O)cc2C1 (stereo not drawn), which “Factor Xa” value (Factor Xa) is on record?
The value was 0.

And the 5-HT6 (5-HT6 receptor)?
The 5-HT6 was 0.

What about the 5-HT7 (5-HT7b receptor) of the same compound?
Its 5-HT7 is 0.

With Cn1nc(C(F)(F)F)cc1O as the compound, how does the “Factor Xa” value (Factor Xa) read?
The value was 0.

What about the 5-HT6 (5-HT6 receptor) of the same compound?
Its 5-HT6 is 0.

What about the 5-HT7 (5-HT7b receptor) of the same compound?
Its 5-HT7 is 0.

How did the “Factor Xa” value (Factor Xa) turn out when O=C(O)c1cnc(-c2ccccc2)s1 was run?
Its value is 0.

And the 5-HT6 (5-HT6 receptor)?
The 5-HT6 was 0.

And the 5-HT7 (5-HT7b receptor)?
Its 5-HT7 is 0.

COc1cccc(NC2=NCCCCC2)c1 was tested. Which “Factor Xa” value (Factor Xa) did it give?
The value was 0.

And the 5-HT6 (5-HT6 receptor)?
Its 5-HT6 is 0.

And the 5-HT7 (5-HT7b receptor)?
The 5-HT7 was 0.

Which results are given for COc1ccccc1CC1CCNCC1.Cl?
Factor Xa (Factor Xa): 1 (active); 5-HT6 (5-HT6 receptor): 1 (active); 5-HT7 (5-HT7b receptor): 1 (active)

How did the “Factor Xa” value (Factor Xa) turn out when COc1ccccc1C1CCNCC1 was run?
Its value is 0.

And the 5-HT6 (5-HT6 receptor)?
Its 5-HT6 is 1 (active).

What about the 5-HT7 (5-HT7b receptor) of the same compound?
The 5-HT7 was 1 (active).

Cc1nc(-c2ccccc2)cs1 was tested. Which “Factor Xa” value (Factor Xa) did it give?
Its value is 0.

And the 5-HT6 (5-HT6 receptor)?
Its 5-HT6 is 1 (active).

And the 5-HT7 (5-HT7b receptor)?
Its 5-HT7 is 0.

With Fc1ccc(CC2CCCNC2)cc1 (stereo not drawn) as the compound, how does the “Factor Xa” value (Factor Xa) read?
The value was 0.

And the 5-HT6 (5-HT6 receptor)?
Its 5-HT6 is 0.

What about the 5-HT7 (5-HT7b receptor) of the same compound?
The 5-HT7 was 0.

CN1CC(=O)NC1=O was tested. Which “Factor Xa” value (Factor Xa) did it give?
The value was 0.

What about the 5-HT6 (5-HT6 receptor) of the same compound?
The 5-HT6 was 0.

What about the 5-HT7 (5-HT7b receptor) of the same compound?
The 5-HT7 was 0.

Oc1nnc(-c2ccccc2)o1 was tested. Which “Factor Xa” value (Factor Xa) did it give?
Its value is 0.

And the 5-HT6 (5-HT6 receptor)?
The 5-HT6 was 0.

What about the 5-HT7 (5-HT7b receptor) of the same compound?
The 5-HT7 was 0.

What does the source list for O=C(O)C1CCN(c2ncccn2)CC1?
Factor Xa (Factor Xa): 0; 5-HT6 (5-HT6 receptor): 0; 5-HT7 (5-HT7b receptor): 0

For O=C1CCN(c2ccccn2)CC1, which “Factor Xa” value (Factor Xa) is on record?
The value was 0.

What about the 5-HT6 (5-HT6 receptor) of the same compound?
The 5-HT6 was 0.

And the 5-HT7 (5-HT7b receptor)?
Its 5-HT7 is 0.
